The nature of assay [1]: ATG_M_06_TRANS: Attagene TRANS-FACTORIAL HepG2 Assay for M06 Transcription Factor (Internal Marker) (AID 2282983; active means hit-call score of the fitted dose curve at least 0.9, where 1 is the maximum). Conditions: HepG2 Attagene TRANS M06 internal marker reporter. The essentials:
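Measured by capillary electrophoresis of fluorescently labelled RT-PCR products, this endpoint reflects reporter mRNA in HepG2 cells harbouring exogenous NR-GAL4 reporter constructs after 24 h exposure, with DMSO as baseline.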

Assay [2] is described as follows: ATG_M_32_TRANS: Attagene TRANS-FACTORIAL HepG2 Assay for M32 Transcription Factor (Internal Marker) (AID 2282984; active means hit-call score of the fitted dose curve at least 0.9, where 1 is the maximum;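 further: transcript level of a background control reporter unit measured by RT-PCR and capillary electrophoresis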). To be noted: HepG2 Attagene TRANS M32 internal marker reporter. The essentials: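 Measures reporter mRNA induction in human HepG2 liver cells after 24 h chemical treatment. Transcripts from transiently transfected GAL4-UAS reporter units are amplified, fluorescently labelled and sized by capillary electrophoresis; gain of signal relative to DMSO.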

Assay [3] has as its target Transcriptional activator Myb (Homo sapiens) (UniProt P10242). Nature of the assay: ATG_Myb_CIS: Attagene CIS-FACTORIAL HepG2 Assay for human Myeloblastosis (Myb) Proto-Oncogene Transcription Factor (AID 2282986). Conditions: HepG2 Attagene CIS-FACTORIAL Myb reporter transcription; actives raise or lower the signal. The essentials:
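Reporter mRNA is quantified by RT-PCR and capillary electrophoresis 24 h after dosing HepG2 cells transfected with cis-regulated reporter units, which track endogenous transcription factor activity. Gain and loss of signal are fitted versus DMSO baseline.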

Assay [4] addresses Nuclear respiratory factor 1 (Homo sapiens) (UniProt Q16656). Nature of the assay: ATG_NRF1_CIS: Attagene CIS-FACTORIAL HepG2 Assay for human Nuclear Respiratory Factor 1 (NRF1) Orphan Gene (AID 2282987). Conditions: HepG2 NRF1 cis-element reporter, Attagene multiplex; actives raise or lower the signal. The method in brief: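 Endogenous NRF1-driven reporter transcription in transfected HepG2 cells after 24 h treatment. Readout: RT-PCR products, 6-FAM labelled and resolved by capillary electrophoresis; changes fitted both directions relative to DMSO.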

The nature of assay [5]: ATG_NFI_CIS: Attagene CIS-FACTORIAL HepG2 Assay for human Nuclear Factor I (NFI) (AID 2282989). Conditions: HepG2 cis-regulatory reporter, NFI response element transcription; actives raise or lower the signal. The essentials: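 Transfected HepG2 liver cells, exposed 24 h, supplied total RNA for oligo(dT) reverse transcription and reporter-specific PCR. Labelled, HpaI-cut fragments were sized by capillary electrophoresis; DMSO set the baseline for bidirectional fitting.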

Assay [6] concerns the target Myc proto-oncogene protein (Homo sapiens) (UniProt P01106). The experiment in a line: ATG_Myc_CIS: Attagene CIS-FACTORIAL HepG2 Assay for human Myelocytomatosis (Myc) Proto-Oncogene Transcription Factor (AID 2282990). Conditions: HepG2, Attagene cis-reporter transcription factor activity; actives raise or lower the signal. The essentials:
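After 24 h chemical treatment of HepG2 cells carrying multiplexed cis-regulated reporter constructs, reporter transcripts quantified by RT-PCR and capillary electrophoresis of fluorescent fragments. Gain or loss fitted against DMSO baseline.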

A short description of assay [7]: ATG_NF_kB_CIS: Attagene CIS-FACTORIAL HepG2 Assay for human Nuclear Factor Kappa B (NF-kB) (AID 2282991). To be noted: HepG2 Attagene cis-factorial NF-kB reporter mRNA; actives raise or lower the signal. The essentials: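 Readout is reporter transcript level, gain or loss versus DMSO, measured 24 h post-dose via RT-PCR, fluorescent labelling and capillary electrophoresis. Human HepG2 liver cells carried transiently transfected CIS reporter constructs reflecting endogenous factors.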

Assay [8] is described as follows: ATG_NRF2_ARE_CIS: Attagene CIS-FACTORIAL HepG2 Assay for human Nuclear Factor Erythroid 2 Related Factor 2 (NFR2) response to Antioxidant Response Elements (ARE) (AID 2282992). To be noted: HepG2 Attagene ARE/NRF2 reporter, transcription factor activity; actives raise or lower the signal. The essentials:
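Multiplexed reporter mRNA profiling in HepG2 after a 24 h chemical exposure. Curves fitted in both directions relative to DMSO negative control.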

Assay [9] is described as follows: ATG_Oct_MLP_CIS: Attagene CIS-FACTORIAL HepG2 Assay for human Octamer-Binding Transcription Factor (Oct) (AID 2282993). Conditions: HepG2 Attagene cis-factorial Oct reporter, mRNA; actives raise or lower the signal. The essentials: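 Using HepG2 cells bearing transfected cis-reporter constructs, mRNA induction was read after 24 h by fluorescent RT-PCR and capillary electrophoresis, with DMSO defining baseline for gain- or loss-of-signal fits.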

Assay [10] has as its target Cellular tumor antigen p53 (Homo sapiens) (UniProt P04637). The experiment in a line: ATG_p53_CIS: Attagene CIS-FACTORIAL HepG2 Assay for human p53 Transcription Factor (AID 2282994). To be noted: HepG2 p53 cis-element reporter, Attagene mRNA; actives raise or lower the signal. The method in brief: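 Multiplexed reporter mRNA assay in human HepG2 liver cells; cis-regulated units report endogenous factor activity. Values come from bidirectional curve fitting against DMSO negative control after 24 h treatment.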

The nature of assay [11]: BSK_3C_TissueFactor: BioMAP Diversity Plus: 3C Assay for Tissue Factor Biomarker Activity (AID 2282997). Conditions: BioMAP 3C HUVEC, tissue factor biomarker readout; actives raise or lower the signal. The essentials: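 Values derive from bidirectional curve fitting against DMSO of Tissue Factor ELISA signals, taken 24 h after dosing primary human umbilical vein endothelial cells.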

Assay [12] in a line: BSK_3C_uPAR: BioMAP Diversity Plus: 3C Assay for Urokinase-type plasminogen activator receptor (uPAR) Biomarker Activity (AID 2282998). To be noted: BioMAP 3C HUVEC, uPAR biomarker ELISA; actives raise or lower the signal. The method in brief: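 In this endothelial cell-based assay, human umbilical vein primary cells were treated with chemicals and harvested at 24 h. uPAR was quantified using ELISA, with gains or losses fitted relative to DMSO controls.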
(In general: ELISA stands for enzyme-linked immunosorbent assay.)

Assay [13] can be described thus: BSK_3C_VCAM1: BioMAP Diversity Plus: 3C Assay for Vascular cell adhesion molecule 1 (VCAM1) Biomarker Activity (AID 2282999). Conditions: BioMAP 3C HUVEC, VCAM1 ELISA, cytokine-stimulated; actives raise or lower the signal. The essentials: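 Endothelial cells from human umbilical vein are treated with test chemical. At 24 h, VCAM-1 is measured by ELISA, and responses in either direction are fitted relative to DMSO.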

Assay [14] is described as follows: BSK_4H_Eotaxin3: BioMAP Diversity Plus: 4H Assay for Eotaxin 3 Biomarker Activity (AID 2283000).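 On outcome: CCL26 protein level quantified by ELISA in parallel with SRB cytotoxicity check.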 To be noted: primary human endothelial cells (HUVEC); actives raise or lower the signal. The method in brief:
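Endothelial primary cells (human umbilical vein) exposed to compound for 24 h. ELISA detection of Eotaxin-3.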

For assay [15], the target named is human Peroxisome Proliferator-activated Receptor alpha (PPARa), PPARA (gene 5465) (UniProt Q07869). Nature of the assay: ATG_PPARa_TRANS: Attagene TRANS-FACTORIAL HepG2 Assay for human Peroxisome Proliferator-activated Receptor alpha (PPARa) (AID 2283001; active means hit-call score of the fitted dose curve at least 0.9, where 1 is the maximum). The method in brief: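 Read-out is fluorescence of reporter cDNA fragments resolved by capillary electrophoresis after RT-PCR. Human HepG2 liver cells carried transfected PPARa-Gal4 chimera and GAL4-UAS reporter units, treated 24 h; activity scored as increase over DMSO.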
Sequence of human Peroxisome Proliferator-activated Receptor alpha (PPARa), PPARA (gene 5465) (Q07869 whole entry, looked up, the tested form may be a part): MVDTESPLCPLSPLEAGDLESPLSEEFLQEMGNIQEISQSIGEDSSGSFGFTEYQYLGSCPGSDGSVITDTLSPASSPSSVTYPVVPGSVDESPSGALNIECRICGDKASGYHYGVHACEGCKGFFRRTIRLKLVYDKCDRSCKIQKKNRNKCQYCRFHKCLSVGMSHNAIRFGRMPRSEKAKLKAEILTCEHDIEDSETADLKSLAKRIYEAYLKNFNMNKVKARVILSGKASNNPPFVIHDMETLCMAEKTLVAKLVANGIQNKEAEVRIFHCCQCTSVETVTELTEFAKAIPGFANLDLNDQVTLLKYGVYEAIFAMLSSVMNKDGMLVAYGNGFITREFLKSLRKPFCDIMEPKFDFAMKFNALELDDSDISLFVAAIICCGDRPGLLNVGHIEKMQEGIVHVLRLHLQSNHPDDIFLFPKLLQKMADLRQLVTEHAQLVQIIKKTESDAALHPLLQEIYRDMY

The target of assay [16] is Nuclear receptor subfamily 4 group A member 2 (Homo sapiens) (UniProt P43354). The experiment in a line: ATG_NURR1_TRANS: Attagene TRANS-FACTORIAL HepG2 Assay for human Nuclear Receptor Related Protein 1 (NURR1) (AID 2282985; active means hit-call score of the fitted dose curve at least 0.9, where 1 is the maximum). To be noted: HepG2 Attagene TRANS reporter, mRNA readout. The method in brief:
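Transient transfection of HepG2, human liver cells, with multiple GAL4-UAS reporter transcription units. Cells dosed 24 h, RNA isolated, reverse-transcribed, PCR-amplified, FAM-labelled, HpaI-digested, sized by capillary electrophoresis. DMSO served as negative control.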

In assay [17] the target is human Peroxisome Proliferator-activated Receptor delta (PPARd), PPARD (gene 5467) (UniProt Q03181). The experiment in a line: ATG_PPARd_TRANS: Attagene TRANS-FACTORIAL HepG2 Assay for human Peroxisome Proliferator-activated Receptor delta (PPARd) (AID 2283002; active means hit-call score of the fitted dose curve at least 0.9, where 1 is the maximum). The essentials: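 Read-out is induced reporter mRNA, quantified by RT-PCR with fluorescent labelling and capillary electrophoresis after 24 h dosing. Cells are HepG2 transiently carrying multiple GAL4-UAS reporter units driven by exogenous NR-GAL4 chimeras; DMSO serves as baseline.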
Sequence of human Peroxisome Proliferator-activated Receptor delta (PPARd), PPARD (gene 5467) (Q03181 whole entry, looked up, the tested form may be a part): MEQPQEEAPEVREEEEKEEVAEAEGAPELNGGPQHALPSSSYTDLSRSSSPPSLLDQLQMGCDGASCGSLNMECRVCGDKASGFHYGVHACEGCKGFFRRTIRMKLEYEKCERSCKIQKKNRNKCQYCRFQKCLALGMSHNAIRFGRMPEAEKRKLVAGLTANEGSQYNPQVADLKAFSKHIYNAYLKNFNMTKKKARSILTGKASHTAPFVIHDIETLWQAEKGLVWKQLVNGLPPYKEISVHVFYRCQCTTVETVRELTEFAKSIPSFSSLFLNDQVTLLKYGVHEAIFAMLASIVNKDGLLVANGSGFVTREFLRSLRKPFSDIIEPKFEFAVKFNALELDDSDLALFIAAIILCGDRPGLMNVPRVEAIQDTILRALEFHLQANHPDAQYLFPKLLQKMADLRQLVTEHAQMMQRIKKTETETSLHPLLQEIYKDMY

Read-out in assay [18]: Intercellular Adhesion Molecule 1 (ICAM1), ICAM1 (gene 3383)
Nature of the assay: BSK_3C_ICAM1: BioMAP Diversity Plus: 3C Assay for Intercellular Adhesion Molecule 1 (ICAM1) Biomarker Activity (AID 2283003). To be noted: primary human endothelial cells (HUVEC); actives raise or lower the signal. The method in brief:
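ICAM-1 levels measured by ELISA after HUVEC cultures in the 3C system had been dosed for 24 h. Gain or loss of signal relative to DMSO was fitted in both directions.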

As usually defined, the AC50 is the concentration giving half of the maximal activity seen.

Records with an inconclusive call do not appear. Calls of active or inactive are those of the source. How the source made its calls, unless noted: active means hit-call score of the fitted dose curve at least 0.9, where 1 is the maximum; inactive means score below 0.9.

Sequence of Transcriptional activator Myb (Homo sapiens) (P10242 whole entry, looked up): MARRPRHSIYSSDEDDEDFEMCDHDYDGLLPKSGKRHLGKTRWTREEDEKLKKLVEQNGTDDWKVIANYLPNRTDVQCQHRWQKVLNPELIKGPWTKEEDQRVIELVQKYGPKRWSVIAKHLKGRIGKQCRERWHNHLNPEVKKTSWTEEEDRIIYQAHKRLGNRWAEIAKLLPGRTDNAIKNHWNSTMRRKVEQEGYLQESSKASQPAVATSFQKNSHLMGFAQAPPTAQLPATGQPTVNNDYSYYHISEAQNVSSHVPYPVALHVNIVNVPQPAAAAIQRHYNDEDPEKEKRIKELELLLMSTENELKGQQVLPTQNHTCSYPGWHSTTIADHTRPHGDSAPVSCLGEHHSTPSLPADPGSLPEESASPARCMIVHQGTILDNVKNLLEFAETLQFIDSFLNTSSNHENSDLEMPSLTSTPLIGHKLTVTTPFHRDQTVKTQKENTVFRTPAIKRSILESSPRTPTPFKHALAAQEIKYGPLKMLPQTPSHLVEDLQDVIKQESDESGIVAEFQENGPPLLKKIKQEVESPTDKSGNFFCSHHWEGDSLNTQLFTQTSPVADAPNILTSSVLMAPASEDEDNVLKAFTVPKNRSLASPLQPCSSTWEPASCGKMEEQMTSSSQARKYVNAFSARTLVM
Sequence of Cellular tumor antigen p53 (Homo sapiens) (P04637 whole entry, looked up): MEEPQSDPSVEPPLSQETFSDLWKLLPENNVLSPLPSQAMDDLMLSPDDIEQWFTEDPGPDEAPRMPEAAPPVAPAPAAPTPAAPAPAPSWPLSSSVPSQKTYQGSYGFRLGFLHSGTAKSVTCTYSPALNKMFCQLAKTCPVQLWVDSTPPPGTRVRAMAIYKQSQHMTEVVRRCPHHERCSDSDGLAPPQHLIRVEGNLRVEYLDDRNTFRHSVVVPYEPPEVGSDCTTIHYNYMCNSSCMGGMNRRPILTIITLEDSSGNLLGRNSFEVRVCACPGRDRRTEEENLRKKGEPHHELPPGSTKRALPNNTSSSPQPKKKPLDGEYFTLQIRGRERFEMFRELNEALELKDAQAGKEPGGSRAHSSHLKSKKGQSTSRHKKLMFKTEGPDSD
Sequence of Myc proto-oncogene protein (Homo sapiens) (P01106 whole entry, looked up, the tested form may be a part): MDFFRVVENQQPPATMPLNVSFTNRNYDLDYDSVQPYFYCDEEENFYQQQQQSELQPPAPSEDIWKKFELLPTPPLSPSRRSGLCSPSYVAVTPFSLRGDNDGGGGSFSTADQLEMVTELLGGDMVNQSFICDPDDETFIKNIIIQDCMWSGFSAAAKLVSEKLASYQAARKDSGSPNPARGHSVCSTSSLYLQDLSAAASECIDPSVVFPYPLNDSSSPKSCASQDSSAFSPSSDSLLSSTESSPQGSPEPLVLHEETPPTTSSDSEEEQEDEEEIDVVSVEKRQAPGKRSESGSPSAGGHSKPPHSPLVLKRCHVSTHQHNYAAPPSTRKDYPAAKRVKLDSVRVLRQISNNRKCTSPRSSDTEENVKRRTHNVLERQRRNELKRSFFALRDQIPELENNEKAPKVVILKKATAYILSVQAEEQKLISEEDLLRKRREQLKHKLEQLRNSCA
Sequence of Nuclear respiratory factor 1 (Homo sapiens) (Q16656 whole entry, looked up): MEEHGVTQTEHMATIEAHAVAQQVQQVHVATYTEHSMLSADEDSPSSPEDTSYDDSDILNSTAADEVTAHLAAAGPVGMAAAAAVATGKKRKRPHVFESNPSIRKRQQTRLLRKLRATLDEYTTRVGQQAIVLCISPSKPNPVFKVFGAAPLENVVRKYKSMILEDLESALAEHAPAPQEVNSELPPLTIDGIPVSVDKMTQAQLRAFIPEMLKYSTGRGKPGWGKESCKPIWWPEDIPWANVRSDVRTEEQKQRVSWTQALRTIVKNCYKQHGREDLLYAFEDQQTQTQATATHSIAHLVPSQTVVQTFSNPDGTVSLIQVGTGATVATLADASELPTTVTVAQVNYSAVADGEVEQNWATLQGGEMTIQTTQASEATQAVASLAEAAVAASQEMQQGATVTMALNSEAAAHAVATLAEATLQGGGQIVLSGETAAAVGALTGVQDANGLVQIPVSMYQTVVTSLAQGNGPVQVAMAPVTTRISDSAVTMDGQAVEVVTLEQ
Sequence of Nuclear receptor subfamily 4 group A member 2 (Homo sapiens) (P43354 whole entry, looked up, the tested form may be a part): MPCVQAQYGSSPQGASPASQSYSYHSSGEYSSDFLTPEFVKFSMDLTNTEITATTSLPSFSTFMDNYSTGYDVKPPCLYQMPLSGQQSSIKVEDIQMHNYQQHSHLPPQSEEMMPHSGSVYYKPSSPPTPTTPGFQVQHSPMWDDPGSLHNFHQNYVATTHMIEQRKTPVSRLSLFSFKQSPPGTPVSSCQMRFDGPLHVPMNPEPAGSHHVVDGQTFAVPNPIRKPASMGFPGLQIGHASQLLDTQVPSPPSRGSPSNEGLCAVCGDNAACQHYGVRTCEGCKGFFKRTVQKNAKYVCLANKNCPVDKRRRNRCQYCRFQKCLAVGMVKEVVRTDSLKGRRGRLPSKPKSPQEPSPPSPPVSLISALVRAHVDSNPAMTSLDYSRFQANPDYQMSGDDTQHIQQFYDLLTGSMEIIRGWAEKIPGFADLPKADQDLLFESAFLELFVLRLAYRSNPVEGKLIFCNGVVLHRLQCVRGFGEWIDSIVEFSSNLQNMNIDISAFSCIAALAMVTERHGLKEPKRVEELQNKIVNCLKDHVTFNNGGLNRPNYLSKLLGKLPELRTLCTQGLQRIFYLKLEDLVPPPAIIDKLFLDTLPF

Take `CC(C)(C)c1cc(O)ccc1O`: the compound was classed as inactive in [1], in assay [2], in [3], in assay [4], in assay [5] and in [6]. In addition, the call in [7], in assay [10], in assay [11], in [12] and in assay [15] was inactive. Further, the AC50 is 9.05 µM (active) in assay [8], 129 µM (active) in assay [9], 28.1 µM (active) in assay [13] and 27.4 µM (active) in assay [14].
Consider `CCSC(C)CC1CC(=O)C(C(CC)=NOC/C=C/Cl)=C(O)C1` (stereo unspecified), for which the result in assay [1], in [2], in assay [16], in [3], in [4] and in [5] was inactive. Moreover, the result in [6], in assay [7], in assay [8], in [9], in assay [10] and in assay [11] was inactive. For the same compound, the result in [12], in assay [13] and in assay [14] was inactive.
In the case of `C=CC(=O)N(C)C`, the compound was classed as inactive in assay [1], in assay [2], in assay [3], in [4], in [5] and in assay [6]. The call in [7], in assay [8], in [9], in assay [10] and in assay [17] was inactive.
Consider `CCC(=O)C(CC(C)N(C)C)(c1ccccc1)c1ccccc1` (stereo unspecified), for which the compound was classed as inactive in assay [2], in assay [3], in assay [4], in [5], in assay [6] and in [8]. Further, the outcome in assay [11], in assay [12], in [13], in assay [14], in assay [15] and in assay [18] was inactive. In addition, the half-maximal activity concentration (AC50) in assay [10] is 48.9 µM (active).
`O=S(=O)(c1ccc(Cl)cc1)c1ccc(Cl)cc1`: the result in assay [1], in assay [3], in assay [4], in assay [5], in [6] and in [9] was inactive. In addition, the outcome in assay [10], in [11], in [12], in assay [14] and in assay [17] was inactive. Moreover, in [8], the AC50 is 10 µM (active).
`Nc1ncc([N+](=O)[O-])s1`: the compound was classed as inactive in assay [1], in assay [16], in [3], in [4], in [5] and in assay [6]. In addition, the compound was called inactive in assay [7], in [9], in [10], in [12], in assay [14] and in assay [15]. Further, the call in [17] was inactive. The AC50 was 73.2 µM (active) in assay [8] and 12.2 µM (active) in assay [11].

Values taken from PubChem BioAssay (EPA / NIEHS).
